Values joined by “and” are separate entries in the source; they are usually repeats but may differ in a detail not shown here. Equal entries are not always repeated. Structures can show the parent of a compound that is named as a salt.
Assays:
Assay in all cases: cell viability relative to vehicle control; higher = less cytotoxic
Details in all cases: 10 µM
K562 = test system: K562
Outline: (§1)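 Four leukaemia lines, as CRISPR-edited mutant clones and isogenic wild-type clones, were tested against Selleck bioactive, kinase and epigenetic probe libraries after removal of identity-inconsistent compounds. Cells were exposed to a single 10 µM dose for 48 h, and CellTiter-Glo luminescence was then read. Viability was calculated relative to the on-plate vehicle control.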

MARIMO = test system: MARIMO
Outline: as §1

MOLM14 = test system: MOLM14
Outline: as §1

OCI-AML2 = test system: OCI-AML2
Outline: as §1

Structure (SMILES) | cell viability (K562; SRSF2 genotype: SRSF2 P95H/wt) | cell viability (K562; SRSF2 genotype: SRSF2 wt/wt) [%] | cell viability (MARIMO; SRSF2 genotype: SRSF2 P95H/wt) [%] | cell viability (MARIMO; SRSF2 genotype: SRSF2 wt/wt) [%] | cell viability (MOLM14; SRSF2 genotype: SRSF2 P95H/wt) [%] | cell viability (MOLM14; SRSF2 genotype: SRSF2 wt/wt) [%] | cell viability (OCI-AML2; SRSF2 genotype: P95H/wt) [%] | cell viability (OCI-AML2; SRSF2 genotype: wt/wt) [%]
COc1cc(C=O)ccc1O [Vanillin] | 94.2% and 102% | 99.7 | 102 | 105 | 103 | 102 | 105 | 97.5
CN1[C@@H]2CC[C@H]1C[C@@H](OC(=O)c1c[nH]c3ccccc13)C2 [Tropisetron HCl] | 97.5% and 100% | 96.6 | 102 | 102 | 104 | 102 | 101 | 105
Oc1cc2c(cc1O)[C@@H]1c3ccc(O)c(O)c3OC[C@]1(O)C2 [Hematoxylin (Hydroxybrazilin)] | 97% and 94.6% | 94.1 | 95.7 | 98.5 | 99.8 | 99.7 | 101 | 98.4
Cc1ccc(Cl)c(Nc2ccccc2C(=O)O)c1Cl [Meclofenamate sodium] | 97.7% and 99.9% | 96.9 | 97.2 | 96.4 | 96.8 | 98.5 | 105 | 99.4
C=CC(=O)N1CC(=Cc2ccc([N+](=O)[O-])cc2)C(=O)C(=Cc2ccc([N+](=O)[O-])cc2)C1 | 15.9% and 2.27% | 9.63 | 3.16 | 1.15 | 0.72 | 0.74 | 2.08 | 1.27
CN(C)CC[C@H](CSc1ccccc1)Nc1ccc(S(=O)(=O)NC(=O)c2ccc(N3CCN(Cc4ccccc4-c4ccc(Cl)cc4)CC3)cc2)cc1[N+](=O)[O-] | 49.5% and 28.1% | 72.7 | 0.46 | 1.66 | 0.15 | 2 | 0.19 | 3.31
CC1CCCCCCCCCCCCC(=O)C1 (stereo not given) [Muscone] | 91.4% and 89.5% | 87.4 | 87.1 | 97.1 | 90.6 | 89.2 | 82 | 90.7
Cc1oc2nc3c(c(NC(=O)CN4CCCC4=O)c2c1C)CCCC3 [Coluracetam] | 95.4% and 96.3% | 105 | 93.7 | 104 | 103 | 103 | 94.9 | 99.4
CC1(C)S[C@@H]2[C@H](NC(=O)C(c3ccccc3)S(=O)(=O)O)C(=O)N2[C@H]1C(=O)O (stereo not given in full) [Sulbenicillin Sodium] | 109% and 103% | 97.7 | 104 | 113 | 97.7 | 105 | 90.7 | 99.3
CC(C)c1c2cc(-c3ccnc(NC4CCC(NC5CCOCC5)CC4)n3)ccc2nn1C (stereo not given) | 10% and 24.4% | 8.4 | 13.4 | 6.58 | 0.76 | 0.31 | 2.85 | 13.2
CC(C)(C#N)c1ccc(N2C(=O)OCc3cnc4ccc(-c5cnc6ccccc6c5)cc4c32)cc1 | 78.7% and 82.1% | 85.8 | 83 | 92.5 | 66 | 80.2 | 74.5 | 75.7
Nc1nc(Cl)nc2c1ncn2[C@@H]1O[C@H](CO)[C@@H](O)[C@@H]1F [Clofarabine] | 96.7% and 113% | 105 | 11.5 | 8.77 | 2.95 | 0.83 | 5.47 | 4.64
CC(C)=CCc1cc2c(cc1O)O[C@H](c1ccc(O)cc1)CC2=O [Bavachin] | 95.2% and 87.3% | 100 | 96.5 | 99.5 | 111 | 109 | 101 | 114
COc1cc(C=CC=O)ccc1O [Ferulaldehyde] | 102% and 97.5% | 98.5 | 97 | 103 | 89.6 | 97.7 | 95.6 | 111
CC(C)(Cc1ccc2ccccc2c1)NC[C@@H](O)COc1cccc(Cl)c1C#N | 10.7% and 3.37% | 1.65 | 26.8 | 25.5 | 8.56 | 2.3 | 0.55 | 1.15
CCc1c(C(=O)NCCc2ccc(N3CCCCC3)cc2)[nH]c2ccc(Cl)cc12 | 107% and 104% | 111 | 106 | 108 | 85.4 | 102 | 112 | 107
O=Cc1ccc(O)c(O)c1 [3,4-Dihydroxybenzaldehyde] | 95.8% and 92.8% | 93.7 | 77.4 | 91.9 | 91.3 | 99.4 | 88.9 | 92.4
CN1CCC(=C2c3ccccc3CCc3cccnc32)CC1 [Azatadine dimaleate] | 100% and 108% | 94.1 | 92.2 | 102 | 91.9 | 100 | 88 | 99
C/C=C(/C)C(=O)OC(C)(C)[C@@H]1Cc2c(ccc3ccc(=O)oc23)O1 [Columbianadin] | 99.8% and 97.1% | 99.2 | 87.8 | 86.5 | 102 | 98.4 | 72.8 | 77.5
Nc1c(CC(=O)O)cccc1C(=O)c1ccccc1 [Amfenac Sodium (monohydrate)] | 103% and 98.3% | 93.7 | 94.7 | 101 | 91.5 | 95.9 | 88.5 | 99.8
